One may read the inhibition as the change of the read-out against control, counted positive when it falls.

Test [1] in a line: yeast TOR pathway RPL19A-GFP modulators, primary screen, cell-based, S. cerevisiae, multiplex flow cytometry (AID 1862; in the data active = percent of DMSO control GFP below about 86%;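 also: lower values mimic rapamycin by blocking the RPL19A rise seen in DMSO cells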). Conditions: S. cerevisiae RPL19A-GFP strain, flow cytometry fluorescence, 3 h; at 10 µM; stronger effect = lower value.
Test [2] can be described thus: modulators of MEP2-GFP levels in yeast, primary screen, S. cerevisiae, multiplex flow cytometry (AID 1867;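 active = GFP response, as percent of the DMSO control, above the screen-wide mean plus 3 SD, about 139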;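 also: median GFP channel fluorescence of barcode-gated MEP2-GFP cells measured by flow cytometry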). Conditions: S. cerevisiae MEP2-GFP strain, 3 h, at 10 µM, stronger effect = higher value, 100% means same as DMSO wells. For orientation: A flow cytometer gives signals particle by particle.
A short description of test [3]: modulators of CIT2-GFP expression in yeast, primary screen, S. cerevisiae, GFP fusion, multiplex flow cytometry (AID 1870;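 active = percent response above a set limit, the screen-wide mean plus 3 SD, cut at about 130% in these data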;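 also: barcoded CIT2-GFP strain pooled with four other GFP strains with rapamycin as positive control; median GFP fluorescence per well over plate mean of DMSO wells so 100% = DMSO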). The note with it: 3 h, at 10 µM, stronger effect = higher value.
Test [4] in a line: modulators of LAP4-GFP expression in yeast, primary screen, S. cerevisiae, multiplex flow cytometry (AID 1873;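 active = GFP signal, as percent of the solvent control, above the screen mean plus 3 SD, about 149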). Conditions: 3 h, at 10 µM, stronger effect = higher value.
Test [5] in a line: modulators of AGP1-GFP expression in yeast TOR pathway, primary screen, cell-based, multiplex flow cytometry, S. cerevisiae (AID 1887;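 active = GFP signal above the screen-wide mean plus 3 SD, that is over about 124.5% of the solvent control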;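 also: AGP1-GFP fusion strain of S. cerevisiae within a five-strain barcoded multiplex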). Conditions: 3 h, at 10 µM, stronger effect = higher value.
Test [6] is described as follows: inhibitors of CD8+ T cell-vesicle binding, pilot screen, LFA-1/ICAM-1 modulator project, MLPCN validation set, flow cytometry (AID 2523).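 As to vesicle binding response: mean PE anti-B7-1 fluorescence of CD8+ cells relative to row control; 100% = QL9-loaded vesicles with DMSO vehicle in the same plate row.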 Conditions: 2C mouse CD8+ T cells, at 7 µM, stronger effect = lower value; double positive events: measured here: CD8+/vesicle+ event percentage.
Test [7] deals with Integrin beta-1 (Homo sapiens) + Integrin alpha-4 (Homo sapiens) (UniProt P13612+P05556). The test can be described thus: inhibition of HUTS-21 binding to VLA-4, pilot screen, VLA-4 allosteric modulator project, U937 cells, HUTS-21 mAb, flow cytometry, validation set (AID 2674;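 active = inhibition above 50%, about 3 SD of the validation set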;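 also: antibody binding induced by the VLA-4 ligand LDV present at three times its Kd; 0% = LDV ligand with antibody and no compound and 100% = antibody without LDV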). The note with it: HUTS-21 LIBS mAb binding, at 6.7 µM, stronger effect = higher value, binding induced by LDV ligand.

Test [8] is described as follows: superoxide lowering in aged yeast cells, pilot screen, validation compound set (AID 2706;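 active = superoxide response below 65% of plate, a cut near 3 SD across the whole screen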;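 also: yeast exposed to compound for one week at 30 degrees C before staining; 100% = mean of all compound wells on the same plate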). Conditions: S. cerevisiae aging, superoxide DHE fluorescence; at 10 µM; stronger effect = lower value.
The target in test [9] is Beta-adrenergic receptor kinase 1 (Homo sapiens) (UniProt P25098). Kind of test: GRK2 binders displacing RNA aptamer, biochemical, validation, human GRK2, bead flow cytometry (AID 488806;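 active = aptamer binding inhibition above 30%, about 3 SD of noise from non-fluorescent compounds; inactive = inhibition at or below 30%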). Conditions: bead-bound GRK2, FAM-aptamer displacement, at 10 µM, stronger effect = higher value.
Test [10] has as its target Beta-2 adrenergic receptor (Homo sapiens) (UniProt P07550). The test can be described thus: beta2AR agonists driving receptor internalization, pilot screen, cell-based, FAP fluorogen, flow cytometry, validation set (AID 504459;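 active = percent response above 42, roughly 3 SD of non-fluorescent test compounds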;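 also: agonist-driven loss of surface beta2AR via internalization measured by FAP dye flow cytometry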). The note with it: Am2.2-beta2AR cells, FAP surface receptor flow cytometry; at 10 µM; stronger effect = higher value.
Test [11] concerns the target AP-2 complex subunit beta (Homo sapiens) (UniProt P63010). Kind of test: inhibitors of arrestin peptide binding to AP2, pilot screen, biochemical, validation set, GST-AP2 beads, flow cytometry (AID 504541;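 active = inhibition above 54%, about 3 SD of non-fluorescent compounds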;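 also: AP2 carries R879A mutation and is captured from E. coli lysate; bead-bound FITC arrestin peptide fluorescence measuring arrestin peptide binding to AP2; 0% = DMSO wells and 100% = excess unlabeled arrestin peptide control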). The note with it: FITC arrestin peptide, at 10 µM, stronger effect = higher value, AP2 beta2 appendage fragment, R879A mutant.
The nature of test [12]: yeast V-ATPase proton transport modulators, S. cerevisiae, pHLuorin, HTS validation (AID 504600; in the data active = response above about 15%;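 also: plate controls were DMSO for no effect and reference compound for full effect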). The note with it: S. cerevisiae pHLuorin cytosolic pH, at 10 µM, stronger effect = higher value.
For test [13], the system named is anti-desmoglein-3 scFv antibody binding to human DSG3. Kind of test: inhibitors of anti-DSG3 scFv binding to DSG3, pilot screen, biochemical, validation compound set, bead-based, flow cytometry (AID 588368;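 active = binding below the plate cutoff, the plate median minus 3 SD, with a reading above zero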;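 also: signal is the median channel fluorescence of bead-bound GFP antibody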). Conditions: Protein G beads, DSG3-Fc, scFv-GFP binding, at 10 µM, stronger effect = lower value.
Test [14] can be described thus: inhibitors of fungal efflux pumps CDR1, CDR2, MDR1, pilot screen, validation compound set, multiplex, phenotypic (AID 588506;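 active = efflux inhibition above 0.42, the validation set average plus 4 SD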;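 also: Nile Red retained in cells so higher fluorescence means more efflux inhibition; 0 = negative control wells and 1 = enniatin B 25 µM full block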). The note with it: S. cerevisiae pump-expressing triplex, Nile Red efflux flow cytometry; at 10 µM; stronger effect = higher value; the pumps come from Candida albicans.
The target of test [15] is ATP-binding cassette sub-family B member 6 (Homo sapiens) (UniProt Q9NP58). The test can be described thus: ABCB6 transporter inhibitors, pilot screen, K562-ABCB6 cells, flow cytometry, validation set (AID 588550;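 active = inhibition above the screen-wide mean plus 3 SD, about 51%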;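 also: 0% = DMSO wells and 100% = benzethonium chloride 70 µM positive control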). The note with it: K562-ABCB6 porphyrin accumulation, 1 h, at 10 µM, stronger effect = higher value.
Test [16] is described as follows: promoters of myeloid differentiation in arrested cells, primary screen, cell-based, GFP/MAC1 double positive, flow cytometry, validation set (AID 588685;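 active = differentiation response of at least 50%, scaled between solvent and reference control, from cells with both markers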;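 also: compound exposure lasts four days before antibody staining and flow analysis; 0% = DMSO wells and 100% = 5 µM fulvestrant positive control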). Conditions: ER-HoxA9 marrow cells, stronger effect = higher value, normalized: vehicle 0, fulvestrant 100.

The structures appear in SMILES notation. “And” between values parts separate entries of the source, which are not always exact repeats. Identical values can stand only once. Records with an inconclusive call do not appear. The source made the active and inactive calls.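 The calls were made as follows, unless noted: active = response below a set limit, under 55% cells CD8-positive and vesicle-bound, and CD8 cells' 90th-percentile brightness under 279; inactive = the rest.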

Chain of Beta-2 adrenergic receptor (Homo sapiens) (P07550 whole entry, looked up): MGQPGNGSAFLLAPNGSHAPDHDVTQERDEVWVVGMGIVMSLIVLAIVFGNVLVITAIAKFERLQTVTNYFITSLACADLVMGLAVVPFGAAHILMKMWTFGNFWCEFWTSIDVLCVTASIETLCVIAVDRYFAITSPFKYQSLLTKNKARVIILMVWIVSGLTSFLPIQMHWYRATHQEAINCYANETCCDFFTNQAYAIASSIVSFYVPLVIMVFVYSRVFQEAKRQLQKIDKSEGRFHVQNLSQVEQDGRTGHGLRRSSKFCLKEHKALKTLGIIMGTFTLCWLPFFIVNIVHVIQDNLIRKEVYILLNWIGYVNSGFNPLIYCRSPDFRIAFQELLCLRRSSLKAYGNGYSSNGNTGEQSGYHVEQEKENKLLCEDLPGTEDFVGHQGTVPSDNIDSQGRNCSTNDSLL
Chain of Integrin beta-1 (Homo sapiens) + Integrin alpha-4 (Homo sapiens) (P05556 whole entry, looked up): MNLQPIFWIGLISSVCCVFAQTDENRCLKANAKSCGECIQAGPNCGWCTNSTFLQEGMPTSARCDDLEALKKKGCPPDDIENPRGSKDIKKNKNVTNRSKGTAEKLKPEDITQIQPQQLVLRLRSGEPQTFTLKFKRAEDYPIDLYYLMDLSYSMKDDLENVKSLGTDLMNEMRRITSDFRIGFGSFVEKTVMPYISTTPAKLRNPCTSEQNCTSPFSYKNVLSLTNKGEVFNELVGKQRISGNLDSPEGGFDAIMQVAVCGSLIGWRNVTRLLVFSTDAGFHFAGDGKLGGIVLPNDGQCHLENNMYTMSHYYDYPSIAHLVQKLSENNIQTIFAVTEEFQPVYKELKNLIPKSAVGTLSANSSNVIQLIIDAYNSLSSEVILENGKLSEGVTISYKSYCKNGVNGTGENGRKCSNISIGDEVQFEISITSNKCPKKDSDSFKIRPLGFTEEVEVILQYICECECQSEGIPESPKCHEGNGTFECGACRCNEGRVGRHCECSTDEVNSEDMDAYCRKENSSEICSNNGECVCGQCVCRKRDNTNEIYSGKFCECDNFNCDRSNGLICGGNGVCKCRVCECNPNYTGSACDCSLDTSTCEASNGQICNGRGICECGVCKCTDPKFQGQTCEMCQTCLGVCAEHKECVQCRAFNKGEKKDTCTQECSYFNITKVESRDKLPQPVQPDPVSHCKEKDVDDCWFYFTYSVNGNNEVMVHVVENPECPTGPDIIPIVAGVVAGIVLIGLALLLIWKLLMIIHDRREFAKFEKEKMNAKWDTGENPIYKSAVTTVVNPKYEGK
Chain of Integrin beta-1 (Homo sapiens) + Integrin alpha-4 (Homo sapiens) (P13612 whole entry, looked up): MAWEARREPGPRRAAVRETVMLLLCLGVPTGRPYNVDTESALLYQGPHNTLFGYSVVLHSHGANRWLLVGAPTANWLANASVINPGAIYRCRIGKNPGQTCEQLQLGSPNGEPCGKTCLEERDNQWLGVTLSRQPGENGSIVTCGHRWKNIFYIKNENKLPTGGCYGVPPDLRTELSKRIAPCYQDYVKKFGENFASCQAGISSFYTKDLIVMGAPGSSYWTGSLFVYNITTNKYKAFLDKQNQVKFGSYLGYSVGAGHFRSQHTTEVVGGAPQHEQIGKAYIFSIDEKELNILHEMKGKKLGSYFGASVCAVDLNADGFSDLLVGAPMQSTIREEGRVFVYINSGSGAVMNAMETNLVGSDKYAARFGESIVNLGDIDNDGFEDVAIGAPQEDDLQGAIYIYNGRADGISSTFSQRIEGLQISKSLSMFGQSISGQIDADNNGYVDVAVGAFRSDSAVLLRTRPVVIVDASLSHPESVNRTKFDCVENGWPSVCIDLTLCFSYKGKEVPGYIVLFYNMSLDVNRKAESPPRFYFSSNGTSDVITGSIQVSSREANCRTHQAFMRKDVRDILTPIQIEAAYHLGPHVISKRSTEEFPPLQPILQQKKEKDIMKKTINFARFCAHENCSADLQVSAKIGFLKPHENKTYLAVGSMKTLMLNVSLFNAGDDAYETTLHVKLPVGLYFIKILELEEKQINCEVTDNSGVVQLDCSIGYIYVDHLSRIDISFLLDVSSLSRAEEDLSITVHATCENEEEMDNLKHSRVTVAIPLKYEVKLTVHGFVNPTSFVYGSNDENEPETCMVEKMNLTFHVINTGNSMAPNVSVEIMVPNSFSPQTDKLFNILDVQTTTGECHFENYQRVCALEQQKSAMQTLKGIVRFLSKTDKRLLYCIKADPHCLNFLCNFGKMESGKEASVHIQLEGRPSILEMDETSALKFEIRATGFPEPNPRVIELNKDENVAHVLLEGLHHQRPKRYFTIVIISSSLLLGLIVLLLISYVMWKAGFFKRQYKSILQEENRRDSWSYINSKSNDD
Chain of AP-2 complex subunit beta (Homo sapiens) (P63010 whole entry, looked up, the tested form may be a part, one chain of several): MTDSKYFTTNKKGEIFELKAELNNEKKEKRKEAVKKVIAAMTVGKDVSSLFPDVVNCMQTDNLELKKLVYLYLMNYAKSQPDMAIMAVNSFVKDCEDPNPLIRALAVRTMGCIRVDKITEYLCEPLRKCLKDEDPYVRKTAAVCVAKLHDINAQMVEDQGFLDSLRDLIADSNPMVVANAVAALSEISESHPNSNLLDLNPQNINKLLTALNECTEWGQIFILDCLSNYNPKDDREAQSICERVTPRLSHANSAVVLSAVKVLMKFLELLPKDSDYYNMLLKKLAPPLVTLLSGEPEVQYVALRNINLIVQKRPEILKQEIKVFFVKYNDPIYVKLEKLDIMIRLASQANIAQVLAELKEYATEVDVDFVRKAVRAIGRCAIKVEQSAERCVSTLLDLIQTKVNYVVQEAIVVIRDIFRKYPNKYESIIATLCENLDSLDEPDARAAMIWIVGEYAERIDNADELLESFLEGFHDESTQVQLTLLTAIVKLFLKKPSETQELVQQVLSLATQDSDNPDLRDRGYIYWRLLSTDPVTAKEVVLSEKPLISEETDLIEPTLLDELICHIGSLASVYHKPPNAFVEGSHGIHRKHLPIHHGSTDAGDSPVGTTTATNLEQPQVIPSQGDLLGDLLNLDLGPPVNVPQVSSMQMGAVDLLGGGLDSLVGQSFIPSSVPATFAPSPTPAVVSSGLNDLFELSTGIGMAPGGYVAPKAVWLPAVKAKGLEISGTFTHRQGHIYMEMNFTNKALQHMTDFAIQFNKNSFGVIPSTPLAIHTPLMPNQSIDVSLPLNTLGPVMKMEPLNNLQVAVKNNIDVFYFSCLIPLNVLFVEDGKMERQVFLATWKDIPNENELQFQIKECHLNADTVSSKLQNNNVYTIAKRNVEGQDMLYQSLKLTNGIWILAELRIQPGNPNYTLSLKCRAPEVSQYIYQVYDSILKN
Chain of Beta-adrenergic receptor kinase 1 (Homo sapiens) (P25098 whole entry, looked up): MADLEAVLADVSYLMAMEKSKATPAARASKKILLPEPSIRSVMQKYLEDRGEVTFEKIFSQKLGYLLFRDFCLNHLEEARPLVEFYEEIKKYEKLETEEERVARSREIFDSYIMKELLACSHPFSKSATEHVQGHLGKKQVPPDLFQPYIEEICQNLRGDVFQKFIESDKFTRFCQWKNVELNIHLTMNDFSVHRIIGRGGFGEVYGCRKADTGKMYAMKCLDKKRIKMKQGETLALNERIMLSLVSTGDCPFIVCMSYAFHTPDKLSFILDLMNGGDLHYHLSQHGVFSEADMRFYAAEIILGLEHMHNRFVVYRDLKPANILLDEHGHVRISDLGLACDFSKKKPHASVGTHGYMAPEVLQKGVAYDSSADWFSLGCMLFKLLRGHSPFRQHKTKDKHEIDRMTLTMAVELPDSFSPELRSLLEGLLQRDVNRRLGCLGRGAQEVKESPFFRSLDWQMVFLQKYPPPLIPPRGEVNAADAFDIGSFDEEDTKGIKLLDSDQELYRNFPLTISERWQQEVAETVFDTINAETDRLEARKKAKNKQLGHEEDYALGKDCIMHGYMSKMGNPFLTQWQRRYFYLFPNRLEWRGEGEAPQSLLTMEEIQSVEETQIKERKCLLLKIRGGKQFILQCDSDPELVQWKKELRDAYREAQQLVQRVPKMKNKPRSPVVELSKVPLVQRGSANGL
Chain of ATP-binding cassette sub-family B member 6 (Homo sapiens) (Q9NP58 whole entry, looked up): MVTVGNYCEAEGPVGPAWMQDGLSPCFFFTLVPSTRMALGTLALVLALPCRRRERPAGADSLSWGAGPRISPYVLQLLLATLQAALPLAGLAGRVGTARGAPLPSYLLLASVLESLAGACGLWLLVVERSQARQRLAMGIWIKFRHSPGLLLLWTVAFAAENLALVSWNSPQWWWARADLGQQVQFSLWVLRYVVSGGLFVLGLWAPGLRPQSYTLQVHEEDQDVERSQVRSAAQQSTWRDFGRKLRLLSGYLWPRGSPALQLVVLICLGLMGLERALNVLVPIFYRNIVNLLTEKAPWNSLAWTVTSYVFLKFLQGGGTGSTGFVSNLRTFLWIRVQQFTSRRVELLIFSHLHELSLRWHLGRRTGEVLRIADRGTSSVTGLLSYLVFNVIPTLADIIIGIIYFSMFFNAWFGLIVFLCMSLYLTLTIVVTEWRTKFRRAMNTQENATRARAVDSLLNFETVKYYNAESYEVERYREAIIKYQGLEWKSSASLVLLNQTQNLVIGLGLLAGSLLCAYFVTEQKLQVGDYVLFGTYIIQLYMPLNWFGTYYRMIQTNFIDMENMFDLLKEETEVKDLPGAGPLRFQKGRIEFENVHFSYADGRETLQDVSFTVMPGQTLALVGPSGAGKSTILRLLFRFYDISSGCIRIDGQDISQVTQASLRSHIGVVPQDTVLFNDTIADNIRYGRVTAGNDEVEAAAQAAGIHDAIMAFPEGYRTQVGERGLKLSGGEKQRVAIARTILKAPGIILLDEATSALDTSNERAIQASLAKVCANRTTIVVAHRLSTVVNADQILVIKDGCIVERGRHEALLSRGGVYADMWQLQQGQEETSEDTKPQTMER

Turning to `COc1ccc(CNC(=O)c2c(O)c3cccc4c3n(c2=O)CCC4)cc1`, the percent of DMSO control GFP in test [1] is 104% (inactive). The figures for the GFP response vs DMSO in test [2] and in test [4] were 105% (inactive) and 94.4% (inactive), respectively. In addition, in [3], the percent response of DMSO control is 93.9% (inactive). For the same molecule, the GFP response, % of DMSO in [5] is 99.4% (inactive). In addition, the double positive events in test [6] was determined as 57.5%. Moreover, in test [6], the vesicle binding response was 18.9% (inactive). The inhibition in [7] was -7.47% (inactive); in [11] it was 7.55% (inactive); in test [15], 5% (inactive). Besides, the superoxide response (% of plate) in test [8] was 96.7% (inactive). Moreover, in [9], the aptamer binding inhibition is 9% (inactive). Also, the response in test [10] was 4.63% (inactive); in test [12], -1.56% (inactive). In addition, the binding (% of control) in test [13] was 99.5% (inactive). Further, the efflux inhibition (fraction of control) in [14] is 0.62 (active). Further, in test [16], the differentiation response is 1.17% (inactive).
With `CSCCC(NC(=O)OC(C)(C)C)C(=O)Oc1ccc2c(=O)c(-c3ccc4c(c3)OCCO4)coc2c1` (centres undefined), in test [1], the percent of DMSO control GFP was 95.9% (inactive). For the same molecule, the GFP response vs DMSO in test [2] is 107% (inactive); in test [4], 132% (inactive). Besides, the percent response of DMSO control in test [3] is 94.8% (inactive). The GFP response, % of DMSO in [5] is 102% (inactive). In test [6], this molecule had a double positive events of 59.4%. The vesicle binding response in test [6] is 190% (inactive). The inhibition in [7] is -1.79% (inactive); in [11], 3.81% (inactive); in [15], 1% (inactive). The superoxide response (% of plate) in test [8] is 99.7% (inactive). Besides, in test [9], the aptamer binding inhibition is 2% (inactive). Further, the values for the response in test [10] and in test [12] were 0.95% (inactive) and -3.69% (inactive), respectively. Also, the binding (% of control) in [13] is 100% (inactive). Besides, the efflux inhibition (fraction of control) in test [14] was -0.1 (inactive). The differentiation response in test [16] was 5.6% (inactive).
Regarding `CCOC(=O)C(=O)N1CCN(c2ccccc2OC)CC1`, in test [1], the percent of DMSO control GFP is 97.9% (inactive). The GFP response vs DMSO in [2] is 112% (inactive); in test [4] it was 94.8% (inactive). Besides, the percent response of DMSO control in test [3] was 98.6% (inactive). Besides, the GFP response, % of DMSO in [5] is 104% (inactive). In [6], this molecule displayed a double positive events of 64.7%. Moreover, in test [6], the vesicle binding response is 175% (inactive). Also, the inhibition in test [7] is -9.13% (inactive); in test [11] it was 14.2% (inactive); in test [15], 7% (inactive). In addition, the superoxide response (% of plate) in [8] is 98% (inactive). For the same molecule, the aptamer binding inhibition in test [9] is 3% (inactive). Also, the response was 3.6% (inactive) in [10] and -4.83% (inactive) in test [12]. Besides, the binding (% of control) in test [13] was 102% (inactive). Also, the efflux inhibition (fraction of control) in [14] was -0.125 (inactive). In addition, the differentiation response in test [16] was -8.96% (inactive).
On to `COc1cc2nc(N3CCN(C(=O)C4CCCO4)CC3)nc(N)c2cc1OC` (centres undefined), for which, in [1], the percent of DMSO control GFP was 102% (inactive). Moreover, the GFP response vs DMSO in [2] was 106% (inactive); in [4], 92.6% (inactive). Further, the percent response of DMSO control in test [3] is 95.5% (inactive). Moreover, the GFP response, % of DMSO in [5] is 94% (inactive). The double positive events in [6] was 55.7% and 64.6%. Also, the vesicle binding response in test [6] is 197% (inactive) and 148% (inactive). The inhibition in test [7] is 1.62% (inactive) and 5.61% (inactive); in test [11], 8.12% (inactive) and -5.62% (inactive); in [15] it was 7% (inactive) and -13% (inactive). The superoxide response (% of plate) in test [8] was 98% (inactive) and 91.7% (inactive). For the same molecule, in test [9], the aptamer binding inhibition was -3% (inactive) and 5% (inactive). In addition, the response in test [10] was 20.9% (inactive); in test [12], -29.6% (inactive) and 2.76% (inactive). In addition, the binding (% of control) in [13] was 109% (inactive) and 107% (inactive). Besides, the efflux inhibition (fraction of control) in [14] is -0.39 (inactive) and -0.33 (inactive). Moreover, in test [16], the differentiation response was 22.4% (inactive) and 10.1% (inactive).
`CC(=O)OC1c2c(ccc3ccc(=O)oc23)OC(C)(C)C1OC(=O)CC(C)C` (centres undefined): the percent of DMSO control GFP in test [1] was 103% (inactive). The GFP response vs DMSO in test [2] is 99.3% (inactive); in [4], 98% (inactive). The percent response of DMSO control in test [3] was 104% (inactive). Further, the GFP response, % of DMSO in test [5] was 94.2% (inactive). The same molecule displayed a double positive events in [6] of 64.2%. Also, the vesicle binding response in test [6] was 1500% (inactive). The results for the inhibition in [7], in [11] and in test [15] were 19.3% (inactive), 1.97% (inactive) and 15% (inactive), respectively. The superoxide response (% of plate) in test [8] is 90.3% (inactive). Besides, in test [9], the aptamer binding inhibition was 3% (inactive). The response in test [10] is -25.3% (inactive); in test [12], -1.96% (inactive). Further, in [13], the binding (% of control) is 100% (inactive). Besides, the efflux inhibition (fraction of control) in test [14] was 0.24 (inactive). Also, the differentiation response in [16] is -3.67% (inactive).
Regarding `COc1ccc2[nH]c(CN3CCN(CC(C)C)C(CCO)C3)c(C)c2c1` (centres undefined), the percent of DMSO control GFP in [1] is 98.8% (inactive). Moreover, the GFP response vs DMSO in test [2] and in [4] was 105% (inactive) in each case. In addition, the percent response of DMSO control in [3] is 94.8% (inactive). Also, in [5], the GFP response, % of DMSO is 98% (inactive). Also, in test [6], the double positive events was 61.7%. Further, the vesicle binding response in [6] was 231% (inactive). Besides, the inhibition was -3.16% (inactive) in test [7], -1.65% (inactive) in test [11] and 6% (inactive) in [15]. Moreover, the superoxide response (% of plate) in test [8] is 95.8% (inactive). Further, the aptamer binding inhibition in test [9] was 3% (inactive). The response was -3.42% (inactive) in test [10] and 2.28% (inactive) in [12]. Also, the binding (% of control) in test [13] was 97.4% (inactive). The efflux inhibition (fraction of control) in test [14] was -0.06 (inactive). Besides, the differentiation response in test [16] is -4% (inactive).
Regarding `Cn1cc(CN2CCN(CCO)CC2)c(-c2ccc(Oc3ccccc3)cc2)n1`, in test [1], the percent of DMSO control GFP was 102% (inactive). Moreover, the GFP response vs DMSO in test [2] is 102% (inactive); in test [4], 114% (inactive). Further, in test [3], the percent response of DMSO control is 96.7% (inactive). In test [5], the GFP response, % of DMSO is 100% (inactive). This molecule registered a double positive events in test [6] of 61%. For the same molecule, the vesicle binding response in [6] was 244% (inactive). Besides, the values for the inhibition in test [7], in [11] and in test [15] were 13.2% (inactive), -1.86% (inactive) and 6% (inactive), respectively. The superoxide response (% of plate) in test [8] was 82.1% (inactive). Besides, the aptamer binding inhibition in test [9] is 0% (inactive). Moreover, the results for the response in test [10] and in test [12] were 11.3% (inactive) and 3.7% (inactive), respectively. Moreover, the binding (% of control) in test [13] was 99.7% (inactive). For the same molecule, in [14], the efflux inhibition (fraction of control) is -0.28 (inactive). Besides, the differentiation response in test [16] was 15.2% (inactive).

The values are drawn from PubChem BioAssay.
